We go through eight compounds from PubChem BioAssay (NCI).

The panel holds about 79,000 compounds, 15% with a hit somewhere; the sample as a whole holds those more often. Unmarked numbers belong to inactive results. Active and inactive are the calls of the source. Rule as the data show it: active = growth inhibition above about 70%; inactive = the rest.

The nature of the experiment: NCI Yeast Anticancer Drug Screen. Data for the wt1 strain (AID 149).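 Also: 0% = growth of vehicle-treated wt1 cultures.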 Particulars: S. cerevisiae wt1 strain (SPY 50644) growth inhibition, stronger effect = higher value. As for the experimental part:
Growth inhibition of yeast strains with defined genetic alterations is measured as a screen for potential anti-cancer activity. Selected strains with alterations in DNA damage repair or cell cycle control were exposed to compounds and growth inhibition was measured relative to vehicle treated controls. The strain used in this assay is wt1

Turning to `O=P(NC1CCCCC1)(OCc1ccccc1)OCc1ccccc1`, the growth inhibition is, setting by setting: (at 1.2 µM) 0%; (at 3.7 µM) 3%; (at 11.0 µM) 0%; (at 33.0 µM) 3%; (at 100.0 µM) 7%.

For `COC(=O)Nc1cn2ccc(C(Cl)=C(Cl)Cl)cc2n1`, the growth inhibition was -16% (at 1.2 µM); -21% (at 3.7 µM); -33% (at 11.0 µM); -29% (at 33.0 µM); -33% (at 100.0 µM).

Turning to `Cc1c2cc[n+](Cc3ccc(I)cc3)cc2c(C)c2c1[nH]c1ccccc12`, the growth inhibition was 10% (at 1.2 µM); 8% (at 3.7 µM); 89% (active) (at 11.0 µM); 98% (active) (at 33.0 µM); 97% (active) (at 100.0 µM).

Regarding `CC1CC[C@]2(C(=O)O)CCC3(C)C(=CC(=O)C4[C@@]5(C)CCC(=O)C(C)(C)C5CC[C@]43C)[C@@H]2[C@H]1C` (stereo not given in full), the growth inhibition runs as follows: (at 1.2 µM) 9%; (at 3.7 µM) 20%; (at 11.0 µM) 93% (active); (at 33.0 µM) 98% (active); (at 100.0 µM) 97% (active).

For `COC1=C(N)C(=O)c2nc(-c3nc(C(=O)O)c(C)c(-c4ccc(OC)c(OC)c4O)c3N)ccc2C1=O`, the growth inhibition was 98% (active) (at 1.2 µM); 99% (active) (at 3.7 µM); 99% (active) (at 11.0 µM); 99% (active) (at 33.0 µM); 98% (active) (at 100.0 µM).

In the case of `CC(C)(C)CC(C)(C)c1cc(O)c(O)c(CN2CCCCC2)c1`, the growth inhibition was 0% (at 1.2 µM); 1% (at 3.7 µM); 4% (at 11.0 µM); 10% (at 33.0 µM); 7% (at 100.0 µM).

On to `O=[N+]([O-])c1cccc2nc3ccccc3c(NCCC[N+]3([O-])CCCCC3)c12`, for which the growth inhibition reads like this: (at 1.2 µM) 1%; (at 3.7 µM) 2%; (at 11.0 µM) 4%; (at 33.0 µM) 15%; (at 100.0 µM) 46%.

For the compound `CN(C)C=NC1CCC(C(C)(C)C)CC1` (stereo not given), the growth inhibition was -4% (at 1.2 µM); -5% (at 3.7 µM); -1% (at 11.0 µM); 51% (at 33.0 µM); 97% (active) (at 100.0 µM).
